Article PMC11006913

target: T1, NKX2-6 (Homo sapiens, UniProt A6NCS4 118-204, R150C); assay: PBM; 200 nM protein, PBS; conditions: dsDNA, one strand shown
T1 sequence: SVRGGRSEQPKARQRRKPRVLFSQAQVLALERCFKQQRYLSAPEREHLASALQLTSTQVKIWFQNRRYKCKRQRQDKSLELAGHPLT

Row | Sequence | binding signal
1 | TACAAGTA | 11.3 upbm affinity estimate (log intensity, higher = more binding, comparable within an allelic series)
2 | AACGGGAC | 9.62 upbm affinity estimate (log intensity, higher = more binding, comparable within an allelic series)
3 | CCGTAGCG | 9.34 upbm affinity estimate (log intensity, higher = more binding, comparable within an allelic series)
4 | CACAGGCG | 9.43 upbm affinity estimate (log intensity, higher = more binding, comparable within an allelic series)
5 | AAGCCCCC | 9.33 upbm affinity estimate (log intensity, higher = more binding, comparable within an allelic series)
6 | CACTTGTC | 11.4 upbm affinity estimate (log intensity, higher = more binding, comparable within an allelic series)
7 | CAGACGCC | 9.62 upbm affinity estimate (log intensity, higher = more binding, comparable within an allelic series)
8 | CACTTCCA | 11 upbm affinity estimate (log intensity, higher = more binding, comparable within an allelic series)
9 | ACCGACGC | 9.5 upbm affinity estimate (log intensity, higher = more binding, comparable within an allelic series)
10 | CCCTGCCA | 9.63 upbm affinity estimate (log intensity, higher = more binding, comparable within an allelic series)
11 | GGGGAACC | 9.63 upbm affinity estimate (log intensity, higher = more binding, comparable within an allelic series)
12 | AAAAAGTG | 11.2 upbm affinity estimate (log intensity, higher = more binding, comparable within an allelic series)
13 | CGCTCACC | 9.46 upbm affinity estimate (log intensity, higher = more binding, comparable within an allelic series)
14 | CGCCCGTC | 9.36 upbm affinity estimate (log intensity, higher = more binding, comparable within an allelic series)
15 | AAGAAGTG | 11.2 upbm affinity estimate (log intensity, higher = more binding, comparable within an allelic series)
16 | GAGGCGGA | 9.49 upbm affinity estimate (log intensity, higher = more binding, comparable within an allelic series)
17 | GGCGGGAC | 9.37 upbm affinity estimate (log intensity, higher = more binding, comparable within an allelic series)
18 | CAAGTGGA | 11.6 upbm affinity estimate (log intensity, higher = more binding, comparable within an allelic series)
19 | AAGAGTAG | 10.8 upbm affinity estimate (log intensity, higher = more binding, comparable within an allelic series)
20 | CGCCTACA | 9.72 upbm affinity estimate (log intensity, higher = more binding, comparable within an allelic series)

Row | Sequence | binding signal
21 | CCGGTAGG | 9.6 upbm affinity estimate (log intensity, higher = more binding, comparable within an allelic series)
22 | CTACCGGC | 9.49 upbm affinity estimate (log intensity, higher = more binding, comparable within an allelic series)
23 | GCGGACCA | 9.48 upbm affinity estimate (log intensity, higher = more binding, comparable within an allelic series)
24 | CCCGCACA | 9.66 upbm affinity estimate (log intensity, higher = more binding, comparable within an allelic series)
25 | AGAGTGGA | 11 upbm affinity estimate (log intensity, higher = more binding, comparable within an allelic series)
26 | CCCGCCGA | 9.28 upbm affinity estimate (log intensity, higher = more binding, comparable within an allelic series)
27 | GATCCGAC | 9.56 upbm affinity estimate (log intensity, higher = more binding, comparable within an allelic series)
28 | CTACTTTA | 11 upbm affinity estimate (log intensity, higher = more binding, comparable within an allelic series)
29 | ATCACCCG | 9.63 upbm affinity estimate (log intensity, higher = more binding, comparable within an allelic series)
30 | GGGCCACC | 9.52 upbm affinity estimate (log intensity, higher = more binding, comparable within an allelic series)
31 | ATACTTTG | 10.7 upbm affinity estimate (log intensity, higher = more binding, comparable within an allelic series)
32 | AGCCCCTG | 9.59 upbm affinity estimate (log intensity, higher = more binding, comparable within an allelic series)
33 | TCACTCAA | 10.9 upbm affinity estimate (log intensity, higher = more binding, comparable within an allelic series)
34 | ACCTCCCC | 9.56 upbm affinity estimate (log intensity, higher = more binding, comparable within an allelic series)
35 | CTTGCCGC | 9.53 upbm affinity estimate (log intensity, higher = more binding, comparable within an allelic series)
36 | ACCGTGGA | 9.56 upbm affinity estimate (log intensity, higher = more binding, comparable within an allelic series)
37 | GGTCAGAC | 9.52 upbm affinity estimate (log intensity, higher = more binding, comparable within an allelic series)
38 | AGGCACCC | 9.55 upbm affinity estimate (log intensity, higher = more binding, comparable within an allelic series)
39 | GCCGTGAA | 9.62 upbm affinity estimate (log intensity, higher = more binding, comparable within an allelic series)
40 | AAGCCACG | 9.49 upbm affinity estimate (log intensity, higher = more binding, comparable within an allelic series)
